Screening results as filed in PubChem BioAssay.
Cy5 interf NS3h: enhances or quenches Cy5 fluorescence in NS3h assay. fluorescence interference ratio at 100 µM. Cy5-dT15 DNA with NS3h, fluorescence interference; actives lie on both sides; signal over control mean, under 1 quenches. AID 720488. 6% of 16,000 active;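 active = compound fluorescence over control fluorescence at most 0.8, a quencher, or at least a set upper limit, an enhancer; inactive = ratio between 0.8 and the set upper limit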
NS3h inh CB: blocks HCV NS3 helicase binding to DNA; NS3h Cy5-dT15 DNA binding, fluorescence polarization; inhibition, % at 100 µM; 1.6% of 16,000 active;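 active = inhibition above the average over every tested compound plus 3 SD, cut at about 40% in these data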
A number is an active result; n = inactive. Most compounds without a hit are left out; they make up all but 6.9% or so of the library.

SMILES | Cy5 interf NS3h | NS3h inh CB
O=C(Nc1ccc(Cl)cc1)Nc1nnc(-c2cccs2)s1 | 0.69 | n
CCOc1ccc(Cl)cc1/C=C1/SC(=S)N(C)C1=O | n | n
O=C(Nc1ccc(NC(=O)c2ccccc2Br)cc1)c1ccccc1Br | n | n
CCOc1ccc(S(=O)(=O)N(CC(=O)NC)c2ccc(C)cc2)cc1 | 1.2 | n
CCN1C(=O)/C(=C/c2cccc(OC(=O)c3ccccc3I)c2)SC1=S | 0.74 | n
Clc1ccc(-c2nc(-c3cccnc3)no2)c(Cl)c1 | n | n
COc1cc(/C=C2\SC(=S)N(CC(C)C)C2=O)ccc1O | 0.8 | n
CCN(CC)c1ccc(NC(=O)CCN2C(=O)c3ccccc3C2=O)cc1 | 0.6 | n
Cc1cc(=O)n2[nH]c(-c3cccc(F)c3)cc2n1 | n | n
CC(=O)c1cccc(NC(=O)/C(=C\c2cccs2)NC(=O)c2ccccc2)c1 | n | n
Cc1cc(Cl)ccc1OCC(=O)NCC1CCCO1 (stereo not drawn) | n | n
O=C(CCN1C(=O)c2ccccc2C1=O)Nc1ccccc1C(=O)N1CCCC1 | 0.7 | n
CC(=O)SCCC(=O)N1CCn2c3c(c4cc(C)ccc42)CCCC31 (stereo not drawn) | n | n
CC(=O)Oc1ccc(/C=N\NS(=O)(=O)c2ccccc2)cc1 | n | n
O=C(CCN1C(=O)/C(=C/c2cccs2)SC1=S)Nc1ccc(F)cc1 | n | n
O=C1NC(=O)C(=Cc2ccccc2OCc2ccc(F)cc2)C(=O)N1 | n | n
CCOC(=O)c1c(NC(=O)CCC(=O)OC)sc(C)c1C | n | n
CCOc1cc(C=O)ccc1OCc1ccccc1F | n | n
COc1cc(/C=C2/SC(=S)N(c3ccccc3)C2=O)ccc1OC(=O)c1cccc(C)c1 | 0.67 | n
Cc1cc(NC(=O)c2ccc(Cl)c([N+](=O)[O-])c2)ccc1Br | n | n
Cc1ccc(N2C(=O)CC(N3CCC(C)CC3)C2=O)cc1 (stereo not drawn) | 1.2 | n
CN(C)c1ccc(NS(=O)(=O)c2ccc(F)cc2)cc1 | n | n
O=C(/C=C/c1ccc(-c2ccccc2[N+](=O)[O-])o1)c1cc2ccccc2o1 | n | n
COc1ccc(C2=N/C(=C/c3ccc([N+](=O)[O-])cc3)C(=O)N2c2ccc(O)cc2)cc1 | 0.79 | n
O=C(O)CN1C(=O)/C(=C\c2ccc(OC(=O)c3ccc(Cl)cc3Cl)cc2)SC1=S | n | n
SMILES | Cy5 interf NS3h | NS3h inh CB
CC(=O)N1CCN=C1Nc1c(Cl)cccc1Cl | 0.603 | n
COc1cc(NC(=O)c2cccc([N+](=O)[O-])c2)cc(OC)c1 | n | n
COCCNC(=O)C(=O)NCc1ccc(C)cc1 | n | n
CS(=O)(=O)N1CCN(Cc2ccccc2C(F)(F)F)CC1 | 0.554 | n
CCOc1ccc2nc(SCC(=O)Nc3ccc(OC)cc3OC)sc2c1 | n | n
Cc1cc(C(=O)Nc2ccc(N(C)C)cc2)ccc1[N+](=O)[O-] | 0.241 | n
CCc1nnc(NS(=O)(=O)c2ccc(NC(=S)NC(=O)/C=C/c3ccc(C(C)C)cc3)cc2)s1 | n | 44
Cc1ccc(CN2CCN(S(C)(=O)=O)CC2)cc1 | 0.68 | n
COc1ccc(-c2noc(COc3cccc(C)c3)n2)cc1OC | n | n
O=C(C(=Cc1ccc(-c2ccc(Br)cc2)o1)C(=O)c1ccccc1)c1ccccc1 | n | n
O=C(COc1ccccc1)Nc1ccc([N+](=O)[O-])cc1 | n | n
CN(C)/C=C\C=C\C(=O)C1C2CC3CC(C2)CC1C3 (stereo not drawn) | n | n
Cc1nc2sc3c(c2c(=O)n1-n1cccc1)CCCC3 | n | n
CC(=O)N/C(=C\c1cccc([N+](=O)[O-])c1)C(=O)NC(C)C | n | n
CCN(C(=O)c1cccc(C(=O)N(CC)c2ccccc2C)c1)c1ccccc1C | n | n
O=C(/C=C/c1ccccc1)NCC1COc2ccccc2O1 (stereo not drawn) | n | n
COc1ccc(-n2c(O)c(C=Nc3ccc(Cl)cc3)c(=O)[nH]c2=O)cc1 | 0.782 | n
O=C1NN(c2ccccc2)C(=O)/C1=C/c1ccccc1OCc1ccc(F)cc1 | n | n
O=C1NN(c2ccc(Cl)c(Cl)c2)C(=O)/C1=C/c1ccc(Cl)c([N+](=O)[O-])c1 | n | n
COc1ccc(N(CC(=O)NC(C)(C)C)S(C)(=O)=O)cc1Cl | n | n
CC(C)CN1C(=O)c2ccc(C(=O)Nc3c[nH]c(=O)[nH]c3=O)cc2C1=O | 0.664 | n
Cc1cc(OCC(=O)Nc2cc([N+](=O)[O-])ccc2Cl)cc(C)c1Cl | 0.542 | n
O=C1N=c2ccc([N+](=O)[O-])cc2=C1c1sc(=S)n(Cc2ccco2)c1O | n | n
Cc1ccc(OCc2nnc(NC(=O)C3CCCCC3)s2)cc1 | n | n
Cc1ccc(OCC(=O)N2CCN(c3ccccn3)CC2)cc1 | n | n
SMILES | Cy5 interf NS3h | NS3h inh CB
CC(C)CC(=O)NS(=O)(=O)c1ccc(NC(=O)c2cccc(Br)c2)cc1 | n | n
COc1cc(NC(=O)c2ccc(Cl)cc2Cl)ccc1NC(=O)c1cc2ccccc2o1 | n | n
CC(NC(=O)c1ccccc1Cl)c1ccccc1 (stereo not drawn) | n | n
CCN(CC)c1ccc(-n2c(O)c(C=C3C=Nc4ccccc43)sc2=S)cc1 | n | n
CCn1c2ccccc2c2cc(CN3CCN(Cc4ccc([N+](=O)[O-])cc4)CC3)ccc21 | n | n
Cc1cc(C)c(N2C(=O)NC(=O)C(=Cc3ccoc3)C2=O)c(C)c1 | n | 42
Cc1ccc(C(=O)O/N=C(/N)c2ccc(Cl)cc2)cc1[N+](=O)[O-] | n | n
CS(=O)(=O)N1CCN(Cc2ccccc2[N+](=O)[O-])CC1 | 0.723 | n
CCOc1ccccc1NC(=O)c1ccc(OC)cc1 | 1.25 | n
CC(=O)c1ccc(N2CCN(S(=O)(=O)c3ccccc3)CC2)c(F)c1 | 0.79 | n
O=C(Nc1cccc(Cl)c1)Nc1nnc(-c2ccc(Cl)cc2Cl)s1 | 0.747 | n
CCOc1cccc(NC(=O)/C(C#N)=C\c2cc(C)n(-c3ccc(NC(C)=O)cc3)c2C)c1 | n | n
CCOc1cc(C(=O)Nc2ccc(F)cc2)cc(OCC)c1OCC | 0.71 | n
Cc1ccc(NS(=O)(=O)c2cccc3c2C(=O)c2ccccc2C3=O)cc1C | n | n
Cc1nc2sc3c(c2c(=O)[nH]1)CCC3 | 0.63 | n
COc1cc(C=C2C(=O)NC(=O)NC2=O)ccc1OCCC(C)C | 0.8 | n
Cc1cc([N+](=O)[O-])ccc1-c1ccc(C(=O)Nc2cc(Cl)cc(Cl)c2)o1 | n | n
C=C1CSc2nc(=O)c3c4c(sc3n21)CCC4 | n | n
Cc1nc2sc3c(c2c2nncn12)CCCC3 | 0.66 | n
O=C(O)CCCCCN1C(=O)C(=O)C(=C(O)c2ccccc2)C1c1ccc(Cl)cc1 (stereo not drawn) | n | n
CCC(=O)c1ccc(N2CCN(C(=O)c3c(F)cccc3F)CC2)c(F)c1 | n | n
Cc1ccc(C(=O)Nc2nc(-c3ccccc3)cs2)cc1[N+](=O)[O-] | n | n
Cc1ccc(C)n1-c1cccc2cccnc12 | 0.07 | n
COC(=O)c1cc2nc(-c3ccc(Br)cc3)cc(C(F)(F)F)n2n1 | n | n
CCCc1cc(=O)n2[nH]c(-c3ccc(F)cc3)cc2n1 | n | n
CCOc1ccc(NC2=C(Cl)C(=O)N(c3cccc(Cl)c3Cl)C2=O)cc1 | n | n
